Data: PubChem BioAssay AID1159580 (chemical genetic matrix, 2015)
In all, about 5,500 compounds went through this assay and about 2,000 (36%) were called active. About 18% were inconclusive and are not listed. Cut-off read from the data, not from the text of the source: active = normalized growth mostly below about 0.91 (no sharp cut-off); inconclusive = no clear call, values can overlap the other calls; inactive = mostly above about 0.92. Some of the results follow.

Assay: chemical genetic growth profiling, strain panel (AID 1159580);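 note: tested at 20 µM; growth read once vehicle control cultures reached saturation at 30 °C; 1 = growth at the plate median or of vehicle wells; lower values mean less growth of the strain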
Details: growth OD

Measured: normalized growth

CC12CCC3C(CC=C4CC(O)CCC43C)C1CCC2=O (centres undefined)
inactive: S. cerevisiae deletion strains, locus YKL068W, stronger effect = lower value 1.02 | S. cerevisiae deletion strains, locus YKL085W, strain MDH1 (second series), stronger effect = lower value 0.983 | S. cerevisiae deletion strains, locus YKL085W, strain MDH1, stronger effect = lower value 0.983 | S. cerevisiae deletion strains, locus YKL190W, strain CNB1, stronger effect = lower value 0.929 | S. cerevisiae deletion strains, locus YKR001C, strain vps1, stronger effect = lower value 1.01 | S. cerevisiae deletion strains, locus YKR026C, strain gcn3, stronger effect = lower value 1.03 | S. cerevisiae deletion strains, locus YKR091W, strain srl3, stronger effect = lower value 1.02 | S. cerevisiae deletion strains, locus YLL041C, strain sdh2, stronger effect = lower value 0.999 | S. cerevisiae deletion strains, locus YLR058C, strain SHM2, stronger effect = lower value 0.908 | S. cerevisiae deletion strains, locus YLR102C, strain apc9, stronger effect = lower value 1.02 | S. cerevisiae deletion strains, locus YLR258W, strain gsy2, stronger effect = lower value 0.939 | S. cerevisiae deletion strains, locus YLR330W, strain CHS5, stronger effect = lower value 0.929 | S. cerevisiae deletion strains, locus YLR342W, strain FKS1, stronger effect = lower value 0.932 | S. cerevisiae deletion strains, locus YLR357W, strain rsc2, stronger effect = lower value 1.1 | S. cerevisiae deletion strains, locus YLR370C, strain arc18, stronger effect = lower value 0.993 | S. cerevisiae deletion strains, locus YLR371W, strain rom2, stronger effect = lower value 1.07 | S. cerevisiae deletion strains, locus YLR384C, strain iki3, stronger effect = lower value 1.03 | S. cerevisiae deletion strains, locus YML016C, strain PPZ1, stronger effect = lower value 0.979 | S. cerevisiae deletion strains, locus YML120C, strain ndi1, stronger effect = lower value 0.92 | S. cerevisiae deletion strains, locus YML124C, strain tub3, stronger effect = lower value 1 | S. cerevisiae deletion strains, locus YMR078C, strain ctf18, stronger effect = lower value 1.02 | S. cerevisiae deletion strains, locus YMR125W, strain sto1, stronger effect = lower value 0.971 | S. cerevisiae deletion strains, locus YMR129W, stronger effect = lower value 0.975 | S. cerevisiae deletion strains, locus YMR223W, strain ubp8, stronger effect = lower value 0.946 | S. cerevisiae deletion strains, locus YMR231W, strain pep5, stronger effect = lower value 0.989 | S. cerevisiae deletion strains, locus YMR263W, strain SAP30, stronger effect = lower value 0.976 | S. cerevisiae deletion strains, locus YMR307W, strain GAS1, stronger effect = lower value 1.11 | S. cerevisiae deletion strains, locus YNL067W, strain RPL9B, stronger effect = lower value 0.917 | S. cerevisiae deletion strains, locus YNL153C, strain GIM3, stronger effect = lower value 0.887 | S. cerevisiae deletion strains, locus YNL233W, strain BNI4, stronger effect = lower value 0.889 | S. cerevisiae deletion strains, locus YNL250W, strain rad50, stronger effect = lower value 0.947 | S. cerevisiae deletion strains, locus YNL271C, strain bni1, stronger effect = lower value 0.993 | S. cerevisiae deletion strains, locus YNL298W, strain CLA4, stronger effect = lower value 0.929 | S. cerevisiae deletion strains, locus YNL322C, strain KRE1 (second series), stronger effect = lower value 1.01 | S. cerevisiae deletion strains, locus YNR049C, strain mso1, stronger effect = lower value 1.01 | S. cerevisiae deletion strains, locus YOL006C, strain TOP1, stronger effect = lower value 0.572 | S. cerevisiae deletion strains, locus YOL012C, strain htz1 1.48 | S. cerevisiae deletion strains, locus YOR061W, strain CKA2, stronger effect = lower value 0.907 | S. cerevisiae deletion strains, locus YOR069W, strain VPS5, stronger effect = lower value 0.962 | S. cerevisiae deletion strains, locus YOR080W, strain dia2, stronger effect = lower value 0.974 | S. cerevisiae deletion strains, locus YOR106W, strain vam3, stronger effect = lower value 0.89 | S. cerevisiae deletion strains, locus YOR136W, strain idh2, stronger effect = lower value 1.01 | S. cerevisiae deletion strains, locus YOR144C, strain elg1, stronger effect = lower value 0.987 | S. cerevisiae deletion strains, locus YOR265W, strain rbl2, stronger effect = lower value 0.969 | S. cerevisiae deletion strains, locus YOR316C, strain cot1, stronger effect = lower value 1.04 | S. cerevisiae deletion strains, locus YPL240C, strain hsp82, stronger effect = lower value 1.01 | S. cerevisiae deletion strains, locus YPL241C, strain CIN2, stronger effect = lower value 1.02 | S. cerevisiae deletion strains, locus YPR119W, strain clb2, stronger effect = lower value 1.05 | S. cerevisiae deletion strains, locus YPR141C, strain kar3, stronger effect = lower value 1.06 | S. cerevisiae deletion strains, locus YPR167C, strain met16, stronger effect = lower value 0.928
active: S. cerevisiae deletion strains, locus YKL009W, strain mrt4, stronger effect = lower value 0.868 | S. cerevisiae deletion strains, locus YKL160W, strain elf1, stronger effect = lower value 0.858 | S. cerevisiae deletion strains, locus YLL001W, strain dnm1, stronger effect = lower value 0.902 | S. cerevisiae deletion strains, locus YLL026W, stronger effect = lower value 0.88 | S. cerevisiae deletion strains, locus YLR027C, strain aat2, stronger effect = lower value 0.849 | S. cerevisiae deletion strains, locus YLR039C, strain RIC1, stronger effect = lower value 0.516 | S. cerevisiae deletion strains, locus YLR221C, strain rsa3, stronger effect = lower value 0.779 | S. cerevisiae deletion strains, locus YLR262C, strain YPT6 (second series), stronger effect = lower value 0.441 | S. cerevisiae deletion strains, locus YLR268W, strain sec22, stronger effect = lower value 0.882 | S. cerevisiae deletion strains, locus YLR320W, strain mms22, stronger effect = lower value 0.429 | S. cerevisiae deletion strains, locus YLR342W, strain FKS1 (second series), stronger effect = lower value 0.781 | S. cerevisiae deletion strains, locus YLR418C, strain cdc73, stronger effect = lower value 0.766 | S. cerevisiae deletion strains, locus YML032C, strain rad52, stronger effect = lower value 0.855 | S. cerevisiae deletion strains, locus YMR058W, strain fet3, stronger effect = lower value 0.885 | S. cerevisiae deletion strains, locus YMR205C, strain PFK2, stronger effect = lower value 0.811 | S. cerevisiae deletion strains, locus YNL071W, strain lat1, stronger effect = lower value 0.513 | S. cerevisiae deletion strains, locus YNL209W, strain ssb2, stronger effect = lower value 0.927 | S. cerevisiae deletion strains, locus YNL248C, strain rpa49, stronger effect = lower value 0.777 | S. cerevisiae deletion strains, locus YNL307C, strain MCK1, stronger effect = lower value 0.707 | S. cerevisiae deletion strains, locus YNL322C, strain KRE1, stronger effect = lower value 0.924 | S. cerevisiae deletion strains, locus YNR052C, strain pop2, stronger effect = lower value 0.861 | S. cerevisiae deletion strains, locus YOL147C, strain pex11, stronger effect = lower value 0.91 | S. cerevisiae deletion strains, locus YOR001W, strain rrp6, stronger effect = lower value 0.8 | S. cerevisiae deletion strains, locus YOR070C, strain gyp1, stronger effect = lower value 0.81 | S. cerevisiae deletion strains, locus YOR083W, strain WHI5, stronger effect = lower value 0.86 | S. cerevisiae deletion strains, locus YOR184W, strain ser1, stronger effect = lower value 0.694 | S. cerevisiae deletion strains, locus YOR270C, strain vph1, stronger effect = lower value 0.578 | S. cerevisiae deletion strains, locus YOR290C, strain snf2, stronger effect = lower value 0.848 | S. cerevisiae deletion strains, locus YPL051W, strain arl3, stronger effect = lower value 0.861 | S. cerevisiae deletion strains, locus YPL078C, strain atp4, stronger effect = lower value 0.864 | S. cerevisiae deletion strains, locus YPL106C, strain sse1, stronger effect = lower value 1.27 [resistant] | S. cerevisiae deletion strains, locus YPR163C, strain tif3, stronger effect = lower value 0.893 | S. cerevisiae deletion strains, strain wtn01, stronger effect = lower value 0.854 | S. cerevisiae strains, strain wild type, stronger effect = lower value 0.877
